Screening data from PubChem BioAssay.
Vaccinia mCherry – vaccinia inhibition (mCherry reporter); 310,000 tested, 0.63% active; Potency, µM (top dose mostly 36.5 µM), inactives show at the highest dose activity change, negative = inhibition, actives largely listed as inhibitors; Vaccinia virus mCherry reporter infection, fluorescence; calls by dose curve; tested in A549 cells; also: potency is read from the fitted curve at half-maximal effect; nearly all actives have a fitted effect of over 35% in size
HCMV inh – blocks human cytomegalovirus replication. HFF cells, HCMV-luciferase reporter, 72 h; active compounds read low. 410,000 tested, 4.5% active. activity change, negative = inhibition, % at 57.5 µM; in the data active = activity change below about -60%; inconclusive = no clear call, values can overlap the other calls; inactive = above about -39%
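Cell-based, HFFs, 1000 cells/well, 16 h 37C; cpds in DMSO + HCMV-luc, MOI 1 PFU/cell; 72 h 37C; OneGlo luminescence after 5 min RT; norm. to buffer vs Salinomycin 10uM.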
Vaccinia Venus – inhibitors of vaccinia virus (Venus reporter); Vaccinia virus Venus reporter expression, fluorescence; Potency, µM (series often up to 36.5 µM), for the others: top-dose activity change, negative = inhibition, most hits filed as inhibitors; 330,000 tested, 0.46% active; AID 720580; calls by dose curve; tested in A549 cells; also: potency is read from the fitted curve at half-maximal effect; nearly all actives have a fitted effect of over 30% in size
HCV inh – inhibitors of hepatitis C virus infection; Huh7.5.1 HCVcc-Cre infection, luciferase reporter, 44 h; Potency, µM (titrated, usually from 41.8 µM), for the others: at the highest dose activity change, negative = inhibition, most hits filed as inhibitors; 340,000 tested, 3.4% active; AID 651820; also: potency is read from the fitted curve at half-maximal effect
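Seed cells (1,000/well) for 4 h; treat with compound and infect with HCVcc-Cre, moi about 0.5. Incubate 44 h, then detect luciferase activity.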
Giardia FBPA inh – Giardia lamblia aldolase inhibition | 290,000 tested, 0.71% active | purified Giardia FBPA | Potency, µM (titrated, usually from 59.6 µM), for the others: at the top dose activity, negative = inhibition, actives largely listed as inhibitors; also: potency is read from the fitted curve at half-maximal effect; nearly all actives have a fitted effect of over 55% in size
Target sequence (A8B2U2 whole entry, looked up): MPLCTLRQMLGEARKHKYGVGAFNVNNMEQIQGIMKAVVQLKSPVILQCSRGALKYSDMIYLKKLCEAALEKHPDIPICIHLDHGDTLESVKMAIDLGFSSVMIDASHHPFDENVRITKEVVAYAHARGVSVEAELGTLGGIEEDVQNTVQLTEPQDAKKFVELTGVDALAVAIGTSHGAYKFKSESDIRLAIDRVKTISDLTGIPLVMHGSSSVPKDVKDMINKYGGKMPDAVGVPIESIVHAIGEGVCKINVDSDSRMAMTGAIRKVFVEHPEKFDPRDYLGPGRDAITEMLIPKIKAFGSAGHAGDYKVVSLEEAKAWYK
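Giardia FBPA (40 nM reagent) was preincubated 10 min at RT with compound (up to 57.5 uM final), then substrate plus GAPDH/TPI/NAD/arsenate coupling system with diaphorase/resazurin was added; resorufin fluorescence (525/598 nm) was read after 20 min.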
FMDV antiviral – blocks foot and mouth disease virus. 410,000 tested, 1.2% active. Potency, µM (titrated, usually from 57.9 µM), for inactives: at the top dose activity change, negative = inhibition, actives largely listed as inhibitors. FMDV antiviral cell-based qHTS; calls by dose curve; tested in HEK293T cells; also: read-out not given here; potency is read from the fitted curve at half-maximal effect; nearly all actives have a fitted effect of over 45% in size
Numbers without * were called inactive; i = inactive; u = inconclusive; x = no result shown; [ ] = remark or other dose. Most compounds without a hit are left out; they make up all but 7.5% or so of the library. Unless noted, calls follow the shape of the dose curve; as a rule, active = well fitted curve in the direction sought with a large enough effect; inconclusive = small, poorly fitted or top-dose-only effect, or another doubt; inactive = no such curve, though single readings can be large; an effect the other way counts as inactive or inconclusive. % is scaled to controls: 0 for no effect and ±100 for the full control effect.

SMILES	Vaccinia mCherry	HCMV inh	Vaccinia Venus	HCV inh	Giardia FBPA inh	FMDV antiviral
CN(C)c1cc[n+](Cc2c(Cl)cccc2Cl)cc1	x	-87.4*	x	u	1.2%	u
COc1ccc(CN2CCOc3c(cc(-c4cccc(OC)n4)cc3OC)C2)c(O)c1	i	x	0.0%	x	x	-1.7%
C=CCN1CC[C@@H](O)C(=C)S1(=O)=O	-20.5%	x	-11.2%	x	x	x
CC1=C(C(=O)OCc2ccccc2)C(/C=C/c2ccccc2)NC(=S)N1 (stereo not drawn)	-20.9%	-32.6	u	8.91µM*	-0.1%	u
COC(=O)c1ccc(N2C(c3cc(OC)cc(OC)c3)=Cc3ccc(OC)cc3C2CC(=O)c2ccco2)cc1 (stereo not drawn)	19.3%	24.1	0.4%	x	x	4.4%
CC1(C)CC(C(=O)N2CCOc3ccc(CN4CCN(Cc5ccccn5)CC4)cc3C2)CCO1 (stereo not drawn)	-12.2%	x	-6.8%	x	x	-9.3%
COc1ccc(Cl)cc1NC(=O)COC(=O)CC(C)(C)CC1=NS(=O)(=O)c2ccccc2N1	-7.7%	2.8	-13.7%	x	x	u
Cc1ccc2c(c1)c1c3n2CCN(CC(N)=O)C3CCC1 (stereo not drawn)	u	-98.0*	-16.6%	u	-6.6%	-2.5%
Cc1ccc(C)c(OCC(=O)Nc2nc3ccc([N+](=O)[O-])cc3s2)c1C	x	-65.5*	x	11.2µM*	6.5%	0.0%
COC(=O)c1c(NC(=O)CCCOc2ccc(C(C)(C)C)cc2)sc2c1C(C(=O)OC)CC2 (stereo not drawn)	-0.3%[7.34 µM]	-83.6*	-7.0%[7.34 µM]	x	x	35.5µM*
COc1ccc(S(=O)(=O)N2CCN(C)CC2c2ccccc2)cc1OC (stereo not drawn)	-8.9%	-3.8	-3.6%	10.0%	x	-21.9%
CN(c1ccccc1)S(=O)(=O)c1cccc(NC(=O)CN2C(=O)NC3(CCCCC3)C2=O)c1	x	3.6	x	3.16µM*	x	-17.3%
COc1ccc(C(=O)/C=C/c2ccc(O)cc2)c(O)c1C/C=C(\C)CCC=C(C)C	-4.1%	-105.4*	-3.8%	u	x	u
Cn1nc(C(C)(C)C)cc1C(=O)N1CCCCC1c1cc(C(=O)NCc2ccccc2)no1 (stereo not drawn)	0.7%	-31.1	-10.8%	x	x	u
COc1cc(OC)cc(C(=O)NCCOC23CC4CC(CC(C4)C2)C3)c1	-11.2%	-33.0	-16.1%	u	-1.9%	-30.6%
COC(=O)C(NC(=O)c1ccccc1)c1ccccc1 (stereo not drawn)	x	67.2	x	11.5%	-0.3%	28.2%
COc1cc(Cn2c3ccc(NC(=O)CC(C)C(F)(F)F)cc3c(=O)n2C)ccc1F (stereo not drawn)	11.4%	-28.5	-2.8%	x	x	-2.6%
Cc1cc(Cl)c(OCCCNCc2ccccc2)c(Br)c1	x	20.1	x	25.1µM*	-22.0%	-14.7%
CCCn1nc(C(=O)N2CCN(S(=O)(=O)c3ccc(C)c(C)c3)CC2)c2ccccc2c1=O	x	-10.7	x	14.1µM*	x	u
Cc1c(/C=N/NC(=O)c2cccs2)c2ccccc2n1Cc1ccccc1Cl	i	-81.0*	9.4%	u	-0.9%	7.5%
CC(C)(C)NC(=O)N1CCCN(c2ccc(C(F)(F)F)cn2)CC1	u	1.9	-25.1%	u	1.0%	u
FC(F)(F)c1cc(NC(=S)NC23CC4CC(CC(C4)C2)C3)cc(C(F)(F)F)c1	x	x	x	x	-1.0%	x
CC(=O)c1cccc(Nc2nc(-c3sc(C)nc3C)cs2)c1	-18.9%	3.1	u	8.91µM*	-10.1%	u
Cc1ccccc1Nc1nnc(-c2ccc(C)c(S(=O)(=O)NCC3CCCO3)c2)c2ccccc12 (stereo not drawn)	-16.1%	-75.9*	-3.1%	x	x	19.5%
COc1ccc(N(CC(=O)Nc2c(C)n(C)n(-c3ccccc3)c2=O)S(=O)(=O)c2ccccc2)cc1OC	-23.6%	-4.9	-9.1%	u	1.9%	28.4%
CCOc1ccccc1N1CCN(c2ncnc3scc(-c4ccc(OC)cc4)c23)CC1	u	-60.5*	-11.6%	u	5.6%	u
O=C(Nc1cc(C(F)(F)F)ccc1N1CCOCC1)c1cccnc1Cl	-3.9%	-24.9	9.4%	3.7%	-12.3%	9.6%
CCC(=C(c1ccc(O)cc1)c1ccc(OCCN(C)C)cc1)c1ccccc1	-1.7%	-11.5	-6.4%	x	x	-20.1%
